Data on 40 sequences can be found in the OligoGym collection.
Note: reference of the scale not given here.

In the first test the target is PLEKHN1. Put plainly: pooled miR-30 sensor sort-seq; sequence = guide strand. To be noted: shRNA.
On to TCGCTGGTTCTCCAGGTCCAGG, for which the sensor-assay potency score (higher = more potent) is -2.

For the sequence TTCTTGGAGAGCAAGTAGGGGC, the sensor-assay potency score (higher = more potent) is -0.773.

The sequence TAGCTGGCGCACACCACGCGGA returned a sensor-assay potency score (higher = more potent) of -1.23.

Consider TAGTGGAAGAGCTTGTTGGCGG, for which the sensor-assay potency score (higher = more potent) is -0.587.

Consider TAGCAGTCGCTGACATCCTGGC, for which the sensor-assay potency score (higher = more potent) is -0.66.

Regarding TTTCTGGAGAAGGAGGCCCGGA, the sensor-assay potency score (higher = more potent) is -1.45.

Sequence TAGCTCCAGGTAGCAGTCGCTG registered a sensor-assay potency score (higher = more potent) of -1.67.

TCCAGGTCCAGGATGTCCGTGC returned a sensor-assay potency score (higher = more potent) of -1.12.

A further test concerns the target PLK1S1. The test is described as above. The note with it: shRNA.
Regarding TAGATGAAAAACTAGCTTCCGA, the sensor-assay potency score (higher = more potent) is -0.0275.

In turn, TAGTTTTACATATTTCAGCTTA displayed a sensor-assay potency score (higher = more potent) of -0.42.

Consider TATTTCAGCTTAACTCTGCATG, for which the sensor-assay potency score (higher = more potent) is -0.461.

For the sequence TTGTACTACACAGCTGTCTGTC, the sensor-assay potency score (higher = more potent) was -0.193.

For the sequence TATTCTGAAACTGGTATCGGAG, the sensor-assay potency score (higher = more potent) is -0.809.

For the sequence TTTGAGCATAGCATCTTCTTAA, the sensor-assay potency score (higher = more potent) was -0.677.

Sequence TTGAGTCTCATATTCGAGCTTC showed a sensor-assay potency score (higher = more potent) of 0.47.

In turn, TTGGTTTCGAGTATGAGCCTTC had a sensor-assay potency score (higher = more potent) of 0.232.

Turning to TTCAGATTCACATATTTCCTTC, the sensor-assay potency score (higher = more potent) is -0.129.

TTTGTCTCGAATGCACCGCTGC came in with a sensor-assay potency score (higher = more potent) of -0.55.

As to TATTCCACTATTGTCATTCAGA, the sensor-assay potency score (higher = more potent) was -0.697.

A further test concerns the target PLN. Described as above. To be noted: shRNA.
TCTGTAGCTTTTGACGTGCTTG yielded a sensor-assay potency score (higher = more potent) of -0.521.

TATAGCTGAGCGAGTGAGGTAT yielded a sensor-assay potency score (higher = more potent) of -0.0267.

Sequence TAGCTTTTGACGTGCTTGTTGA gave a sensor-assay potency score (higher = more potent) of -0.611.

On to TTGACGTGCTTGTTGAGGCATT, for which the sensor-assay potency score (higher = more potent) is -0.832.

With TAAGATGAGACAGAAATTGATA, the sensor-assay potency score (higher = more potent) was -0.754.

The sequence TTTCACAAAGAAACTCTTCTAC came in with a sensor-assay potency score (higher = more potent) of 0.725.

Consider TTAGTCTTAATCTTGACCTTTT, for which the sensor-assay potency score (higher = more potent) was -0.719.

For the sequence TTAATCTTGACCTTTTCACAAA, the sensor-assay potency score (higher = more potent) is -1.35.

Regarding TTTGACGTGCTTGTTGAGGCAT, the sensor-assay potency score (higher = more potent) is 0.851.

For the sequence TTTAGTCTTAATCTTGACCTTT, the sensor-assay potency score (higher = more potent) was -0.026.

With TTGTTTTCCTGTCTGCATGGGA, the sensor-assay potency score (higher = more potent) came to 0.161.

For the sequence TTGAGGCTCTTCTTATAGCTGA, the sensor-assay potency score (higher = more potent) was -0.603.

Another test deals with PLS1. The test is described as above. The note with it: shRNA.
TAAATTTTCAGAAATAGTGAAT returned a sensor-assay potency score (higher = more potent) of -0.578.

In the case of TTTGCTTTTTAATTCTTGCATT, the sensor-assay potency score (higher = more potent) is -1.04.

TTGTAGTTCTTCAAGCTCCTCC: the sensor-assay potency score (higher = more potent) turned out to be 0.438.

Sequence TTTATCTGCTTCTTGAAGCATG registered a sensor-assay potency score (higher = more potent) of -0.495.

Sequence TGTGCTTATAGATTTATCCTTG displayed a sensor-assay potency score (higher = more potent) of 0.0263.

Turning to TTCCTTGCTCTCTCCTTCCAGT, the sensor-assay potency score (higher = more potent) was -0.4.

In turn, ATTCCTTTCATTTAGGTCCTGC came in with a sensor-assay potency score (higher = more potent) of 0.408.

The sequence TTTAAGAGTCTGATTGACCCAT registered a sensor-assay potency score (higher = more potent) of 0.465.

The sequence TTAGTGACACAAACTCTTCAAA gave a sensor-assay potency score (higher = more potent) of -0.919.
